Measured values taken from PubChem BioAssay.
The source made the active and inactive calls.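 How the source made its calls, unless noted: active means inhibition of the reporter signal at or above 50%; inactive means inhibition below 50%.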

Tests used:
[1] = inhibitors of TNFa-induced NFkB p65 translocation, primary screen, imaging, HUVEC, MLSMR starter and 10KST1 sets (AID 438;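 active means inhibition above 20% together with a positive visual image hit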;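 further: compound added about 3h40 before a 20 min TNFalpha stimulation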;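 on inhibition: signal is the nuclear over cytoplasmic p65 intensity ratio per well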); details: HUVEC TNFa-induced p65 nuclear translocation; cell count: measured here: nuclei count (cytotoxicity indicator), at 2.08 µM; inhibition: at 2 µM, stronger effect = higher value, 0% TNFa-plus-vehicle, 100% no-TNFa wells
[2] = reduction of polyQ htt aggregates in cells – imaging, exon1htt(103Q)mCFP cells, high-content imaging, primary screen (AID 483;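 active means visual image review flags a hit and inhibition of aggregation exceeds 20%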;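 further: compound exposure lasted 3 days before fixation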;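 on nuclei count: percent of the per-plate median nuclei count of sample wells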); details: exon1htt(103Q)mCFP cell line, aggregate imaging, at 2 µM; inhibition of aggregation: stronger effect = higher value; nuclei count: measured here: cell count, toxicity
[3] = endothelial E-selectin expression blockers – imaging, HUVEC, immunofluorescence, MLSMR starter and 10KST1 sets, primary screen (AID 487;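 active means visually confirmed hit in the image check and inhibition above 20%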;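 on inhibition: signal is fraction of cell area covered by stained E-selectin grains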;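 on nuclei count: 100% = median nuclei count of all wells on the same plate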); details: HUVEC TNFalpha-induced E-selectin immunofluorescence imaging, at 2 µM; inhibition: stronger effect = higher value; nuclei count: measured here: cell number, toxicity
[4] = biological target: Voltage-gated potassium channel subunit beta-2 (Rattus norvegicus) (UniProt P62483); experiment: inhibitors of rat Kvbeta2 reductase activity – biochemical, NADPH fluorescence, primary screen (AID 622;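 active means fluorescence slope higher than the sample average by over 3 SD, cut at about -0.22 in these data, passing the limit was not always enough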;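 further: slope of raw intensity against log time taken from 70 to 1610 s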); details: recombinant KvBeta, 4-cyanobenzaldehyde reduction, at 10 µM, stronger effect = higher value
[5] = biological target: Voltage-gated potassium channel subunit beta-2 (Rattus norvegicus) (UniProt P62483); experiment: enhancers of rat Kvbeta2 NADPH turnover – biochemical, NADPH fluorescence, primary screen (AID 623;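 active means NADPH fluorescence slope more negative than the mean of all samples by about 3 SD, 99.7% confidence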;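 further: fluorescence intensity change per second fitted from 20 to 320 s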); details: Recombinant KvBeta, NADPH fluorescence decrease slope, 10 min; at 10 µM; stronger effect = lower value
[6] = biological target: Alpha-2C adrenergic receptor (Homo sapiens) (UniProt P18825); experiment: compounds altering alpha2C-coupled GIRK flux – cell-based, HEK293 alpha2C/GIRK1/2, thallium flux, primary screen (AID 624;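 active means fluorescence slope after compound addition differing from the mean of all screened samples at 99.7% confidence, in either direction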;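 further: slope of fluorescence ratio to pre-addition baseline per second over 15 to 24 s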); details: thallium flux BTC fluorescence, at 10 µM, actives lie on both sides
[7] = blockers of RIG-like receptor reporter activation – cell-based, Sendai virus stimulus, luciferase, 10K MLSCN set, TLR/RLR signaling modifier project, primary screen (AID 602276;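 active means inhibition at or above 50% at 10 µM; inactive means inhibition below 50%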;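 further: firefly luciferase from ISG56 promoter only with Renilla not read in this screen; 0% = Sendai virus plus DMSO and 100% = medium plus DMSO without virus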); details: HEK293 RL24 IRF3 luciferase reporter, at 10 µM, stronger effect = higher value
[8] = TLR3 IRF3 reporter activation blockers – cell-based, poly I:C stimulus, luciferase, 10K MLSCN set, primary screen (AID 602277); details: HEK293-TLR3 RL24 IRF3 luciferase reporter, at 10 µM, stronger effect = higher value

Alpha-2C adrenergic receptor (Homo sapiens), sequence (P18825 whole entry, looked up): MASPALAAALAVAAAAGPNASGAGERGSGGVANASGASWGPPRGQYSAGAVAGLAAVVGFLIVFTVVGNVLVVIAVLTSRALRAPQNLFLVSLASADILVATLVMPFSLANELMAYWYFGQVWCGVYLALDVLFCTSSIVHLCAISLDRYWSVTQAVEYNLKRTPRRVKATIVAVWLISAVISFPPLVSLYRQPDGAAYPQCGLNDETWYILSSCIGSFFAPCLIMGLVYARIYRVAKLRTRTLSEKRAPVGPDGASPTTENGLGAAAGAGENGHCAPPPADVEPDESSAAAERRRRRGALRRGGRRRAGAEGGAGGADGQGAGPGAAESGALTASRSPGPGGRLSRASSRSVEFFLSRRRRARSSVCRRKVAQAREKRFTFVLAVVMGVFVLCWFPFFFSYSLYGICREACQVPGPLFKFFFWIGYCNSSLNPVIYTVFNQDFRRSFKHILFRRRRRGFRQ
Voltage-gated potassium channel subunit beta-2 (Rattus norvegicus), sequence (P62483 whole entry, looked up): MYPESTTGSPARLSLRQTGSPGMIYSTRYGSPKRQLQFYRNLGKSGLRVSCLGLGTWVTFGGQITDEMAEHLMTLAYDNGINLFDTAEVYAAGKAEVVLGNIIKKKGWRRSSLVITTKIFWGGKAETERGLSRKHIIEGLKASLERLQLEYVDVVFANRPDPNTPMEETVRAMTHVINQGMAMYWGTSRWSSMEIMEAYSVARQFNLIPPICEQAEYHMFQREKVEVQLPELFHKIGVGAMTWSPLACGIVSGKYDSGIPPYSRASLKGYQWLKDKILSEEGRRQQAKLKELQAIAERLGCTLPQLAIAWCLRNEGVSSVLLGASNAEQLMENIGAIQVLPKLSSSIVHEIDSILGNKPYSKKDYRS

Row | SMILES | cell count [1] | inhibition [1] | inhibition of aggregation [2] | nuclei count [2] | inhibition [3] | nuclei count [3] | fluorescence slope [4] | NADPH fluorescence slope [5] | slope [6] | inhibition [7] | inhibition [8]
1 | CN(Cc1nc(-c2ccncc2)no1)S(=O)(=O)c1ccccc1 | 560 | 0.6% (inactive) | -16.9% (inactive) | 103% | -18.6% (inactive) | 104% | -0.654 (inactive) | -4.4e-05 (inactive) | 0.00664 (inactive) | 12.9% (inactive) | 13.2% (inactive)
2 | O=c1[nH]cnc2c1C1(CCCC1)Cc1ccccc1-2 | 381 | -10.6% (inactive) | 19.5% (inactive) | 87% | -22.8% (inactive) | 110% | -0.274 (inactive) | -1.9e-05 (inactive) | 0.00586 (inactive) | 9.37% (inactive) | 35.4% (inactive)
3 | COc1ccc(N2CC(C(=O)Nc3ccc(F)cc3F)CC2=O)cc1 (stereo not given) | 281 | -3.5% (inactive) | -30.8% (inactive) | 111% | 12% (inactive) | 104% | -0.514 (inactive) | -1.3e-05 (inactive) | 0.00428 (inactive) | 14.4% (inactive) | 20.8% (inactive)
4 | CC(C)(C)NC(=O)Cn1c(=O)oc2ccc(Cl)cc21 | 676 | 0% (inactive) | 1.8% (inactive) | 116% | -47.1% (inactive) | 106% | -0.407 (inactive) | 6.2e-05 (inactive) | 0.00569 (inactive) | 0.919% (inactive) | 20.8% (inactive)
5 | CCOC(=O)CNC(=O)Nc1nnc(-c2ccc(OCC)cc2)o1 | 486 | -30.9% (inactive) | 3.3% (inactive) | 91.3% | -12.6% (inactive) | 103% | -0.591 (inactive) | 2.1e-05 (inactive) | 0.00589 (inactive) | -14.6% (inactive) | -13.9% (inactive)
6 | C=CCn1c(SCc2ccc(C#N)cc2)nnc1-c1cccc(Cl)c1 | 397 | -11.3% (inactive) | 10.7% (inactive) | 95.4% | -62.4% (inactive) | 187% | -0.421 (inactive) | -4.1e-05 (inactive) | 0.00297 (inactive) | 11.7% (inactive) | 35.5% (inactive)
7 | O=C(CN(c1ccc(F)cc1)S(=O)(=O)c1ccc2c(c1)OCCO2)Nc1ccc2c(c1)OCO2 | 795 | -6.1% (inactive) | -28.9% (inactive) | 105% | -49.1% (inactive) | 114% | -0.485 (inactive) | -3.3e-05 (inactive) | 0.00328 (inactive) | 16.4% (inactive) | 16.1% (inactive)
8 | COc1ccc(S(=O)(=O)Nc2ccccc2OC)cc1C | 471 | -3.3% (inactive) | 0.3% (inactive) | 96.5% | -26.6% (inactive) | 110% | -0.459 (inactive) | 1.9e-05 (inactive) | 0.00608 (inactive) | 16.7% (inactive) | 27.5% (inactive)
9 | Cc1cc(C)cc(-n2nnc(C(=O)NCc3ccc4c(c3)OCO4)c2N)c1 | 571 | 7.5% (inactive) | -33.1% (inactive) | 108% | -17.7% (inactive) | 108% | -0.572 (inactive) | 2.9e-05 (inactive) | 0.00545 (inactive) | 7.67% (inactive) | 22.1% (inactive)
10 | CCOC(=O)c1ccc(NC(=O)Nc2ccn(C)n2)cc1 | 354 | 8.8% (inactive) | 11.9% (inactive) | 110% | -23.7% (inactive) | 100% | -0.383 (inactive) | -2.9e-05 (inactive) | 0.00615 (inactive) | -16.4% (inactive) | -66.8% (inactive)
11 | CCc1ccc(C2CC(c3ccccc3)n3ncnc3N2)cc1 (stereo not given) | 626 | 1.1% (inactive) | 25.1% (inactive) | 72% | -22.9% (inactive) | 70.6% | -0.586 (inactive) | -3.4e-05 (inactive) | 0.00702 (inactive) | 13.8% (inactive) | 28.3% (inactive)
12 | CCCSc1nnc(N2C(=O)CC(c3ccsc3)C3=C2CCCC3=O)s1 (stereo not given) | 640 | -5.3% (inactive) | 24.3% (inactive) | 90.4% | -39.5% (inactive) | 102% | -0.558 (inactive) | -3.6e-05 (inactive) | 0.00697 (inactive) | 5.11% (inactive) | 26.4% (inactive)
13 | CCc1nnc(NC(=O)NCN2C(=O)C3C4C=CC(C4)C3C2=O)s1 (stereo not given) | 303 | 4.3% (inactive) | 3.2% (inactive) | 92.9% | -28.4% (inactive) | 96.4% | -0.458 (inactive) | -0.000309 (inactive) | 0.00673 (inactive) | 7.26% (inactive) | 12.4% (inactive)
14 | Cc1cc(C)c(C(=O)CSc2nnc(-c3ccccc3Br)o2)cc1C | 433 | 2.9% (inactive) | -0.1% (inactive) | 97.3% | -64.9% (inactive) | 124% | -0.397 (inactive) | -2.6e-05 (inactive) | 0.00604 (inactive) | 9.09% (inactive) | 3.14% (inactive)
15 | N#Cc1cc2c(nc1SCC(=O)N1CCCCC1)CCCC2 | 220 | 5.5% (inactive) | 0.1% (inactive) | 90.1% | -46% (inactive) | 98.7% | -0.473 (inactive) | 4.2e-05 (inactive) | 0.00388 (inactive) | -26.1% (inactive) | -20.2% (inactive)
16 | N#Cc1c(N)nc2c(c1-c1ccncc1)CCCCC2 | 658 | 3.9% (inactive) | 0% (inactive) | 106% | 4.5% (inactive) | 103% | -0.577 (inactive) | -5.4e-05 (inactive) | 0.00353 (inactive) | 12.7% (inactive) | 12.3% (inactive)
17 | O=c1ccc2cc3c([nH]c4ccc(Br)cc43)oc-2c1O | 447 | 4.7% (inactive) | -0.5% (inactive) | 111% | -84.7% (inactive) | 109% | -0.596 (inactive) | -5.1e-05 (inactive) | 0.00638 (inactive) | 11.2% (inactive) | 24.2% (inactive)
18 | COc1ccccc1N1C(=O)c2ccccc2NC1c1ccncc1 (stereo not given) | 427 | 5.6% (inactive) | -20.4% (inactive) | 103% | -456% (inactive) | 163% | -0.437 (inactive) | -0.000349 (inactive) | 0.00578 (inactive) | -1.3% (inactive) | 5.74% (inactive)
19 | CC1(C)OC(=O)C(=CNC(CCC(N)=O)C(=O)O)C(=O)O1 (stereo not given) | 679 | 3.6% (inactive) | 0.3% (inactive) | 117% | -16.8% (inactive) | 108% | -0.611 (inactive) | -9.2e-07 (inactive) | 0.00611 (inactive) | -19% (inactive) | -5.5% (inactive)
20 | CC(C)Cn1c(N)c(C(=O)COC(=O)c2ccc3c(c2)OCCO3)c(=O)n(C)c1=O | 365 | -4.4% (inactive) | -5.7% (inactive) | 75.7% | -5.7% (inactive) | 106% | -0.575 (inactive) | -6.3e-05 (inactive) | 0.0066 (inactive) | -14.6% (inactive) | -49.5% (inactive)
